Compound activity from PubChem.
Shown are actives, neighbours in structure and some others; about 8% of the full set was active somewhere.
ELG1 DNA repair: blocks ELG1-dependent DNA repair in HEK293T cells | hit rate 2.3% among 330,000 | HEK293T ELG1-luciferase reporter, luminescence, 16 h; DNA damage induced by 5-fluorouridine | AID 504467 | Potency, µM (doses to about 46.1 µM), for the others: at the highest dose activity change, negative = inhibition, most hits filed as inhibitors; further: potency means the concentration at half of the fitted maximal effect; nearly all actives have a fitted effect of over 55% in size
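In this reporter screen, reduction of luminescence relative to DMSO vehicle indicated activity. Compounds and 5-fluorouridine were added together to 2,000 cells per well, incubated for 16 hr at 37 °C, then developed with ONE-Glo.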
Gal4-VP16 FLuc: inhibits Gal4-VP16 luciferase reporter, ROR gamma counter-screen; Drosophila S2 Gal4-VP16 UAS-luciferase, luminescence, 20 h; Potency, µM (titrated, usually from 53.6 µM), for inactives: at the top dose activity, negative = inhibition, most hits filed as inhibitors; AID 2546; hit rate 3.5% among 310,000;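 further: Gal4-VP16 expression switched on by copper sulfate through the metallothionein promoter; potency means the concentration at half of the fitted maximal effect; nearly all actives have a fitted effect of over 50% in size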
Coupling enz: counter-screen for Giardia aldolase inhibitors: coupling enzyme system. hit rate 0.67% among 290,000. coupling enzyme system counterscreen, AmpLite Red fluorescence. AID 2472. activity change, negative = inhibition, % at 58.2 µM, hits read low; in the data active means activity change below about -30%
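Counterscreen of the coupled detection system alone, without aldolase: glyceraldehyde-3-phosphate coupling enzymes plus AmpLite Red readout. Compounds at 57.5 uM final, 10 min RT preincubation, 20 min RT reaction, fluorescence 525/598 nm.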
TSHR antagonist: human thyrotropin receptor antagonism; P16473; AID 504810; activity change, negative = inhibition, % at 11.5 µM; TSHR-expressing cells, TSH-stimulated cAMP HTRF, 2 h; hits give low values; hit rate 0.2% among 330,000;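 active means activity change below a set negative limit, meaning inhibition stronger than a set level, cut at about -70% in these data; inconclusive means activity change between two set negative limits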
Target sequence (P16473 whole entry, looked up): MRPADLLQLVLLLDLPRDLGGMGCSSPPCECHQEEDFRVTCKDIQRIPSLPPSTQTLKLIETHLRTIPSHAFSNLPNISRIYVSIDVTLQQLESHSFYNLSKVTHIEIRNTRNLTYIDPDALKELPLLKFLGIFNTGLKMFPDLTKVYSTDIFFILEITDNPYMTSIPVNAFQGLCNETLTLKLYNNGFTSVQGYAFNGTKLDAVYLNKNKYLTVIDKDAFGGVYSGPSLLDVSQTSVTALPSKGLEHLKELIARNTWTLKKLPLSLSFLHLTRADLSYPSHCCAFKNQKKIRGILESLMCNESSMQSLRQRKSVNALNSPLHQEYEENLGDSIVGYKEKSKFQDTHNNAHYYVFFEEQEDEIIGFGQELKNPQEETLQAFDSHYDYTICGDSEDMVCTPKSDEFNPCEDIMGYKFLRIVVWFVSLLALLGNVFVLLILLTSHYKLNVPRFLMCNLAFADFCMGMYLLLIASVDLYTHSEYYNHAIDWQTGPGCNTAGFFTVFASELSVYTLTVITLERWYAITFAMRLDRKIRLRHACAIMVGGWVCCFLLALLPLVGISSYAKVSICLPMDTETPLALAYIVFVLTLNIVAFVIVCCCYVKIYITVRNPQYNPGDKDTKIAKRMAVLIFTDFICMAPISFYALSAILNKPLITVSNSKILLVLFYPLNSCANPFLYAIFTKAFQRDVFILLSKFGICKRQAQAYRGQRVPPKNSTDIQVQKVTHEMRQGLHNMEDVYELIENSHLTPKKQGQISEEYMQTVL
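Freshly harvested TSHR cells receive pin-tooled compound, then EC80 TSH at 4nM final. After 2 hours at 37 deg C, antibody in lysis buffer and cAMP-d2 are added; 30 minutes at ambient temperature precede the HTRF read.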
RORg inh: blocks mouse ROR gamma transcriptional activity | AID 2551 | Drosophila S2 Gal4-RORgamma UAS-luciferase reporter, 20 h | hit rate 5.4% among 310,000 | Potency, µM (series often up to 53.6 µM), without a hit: at the highest dose activity change, negative = inhibition, actives largely listed as inhibitors; further: potency means the concentration at half of the fitted maximal effect; nearly all actives have a fitted effect of over 60% in size
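Drosophila S2 cells stably expressing Gal4-DBD/mouse RORγ fusion under metallothionein promoter plus UAS-luciferase; compound 1 h, then 700 uM CuSO4 induction for 20 h at ambient temperature; inhibition read as reduced luminescence.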
Numbers without * were called inactive; ? = inconclusive; nt = no result given; ! = not active in a repeat; [ ] = dose if it differs, or a comment. Unless noted, the call rests on the fitted dose curve; in most records, active means well fitted curve in the direction sought with a large enough effect; inconclusive means small, poorly fitted or top-dose-only effect, or another doubt; inactive means no such curve, though single readings can be large; an effect the other way counts as inactive or inconclusive. On the % scale 0 is the no-effect control and ±100 the full control effect.

SMILES	ELG1 DNA repair	Gal4-VP16 FLuc	Coupling enz	TSHR antagonist	RORg inh
CC[C@@H]1O[C@]2(C=C[C@@H]1C)C[C@H]1C[C@H](CC=C(C)[C@@H](O[C@@H]3C[C@H](OC)[C@H](O[C@@H]4C[C@H](OC)[C@H](O)[C@H](C)O4)[C@H](C)O3)[C@@H](C)C=CC=C3CO[C@@H]4[C@@H](O)C(C)=C[C@@H](C(=O)O1)[C@]34O)O2	nt	7%[17 µM]	-2	nt	-6%[16.9 µM]
C=Cc1ccc(Cn2c(=O)n(C)c(=O)c3sccc32)cc1	?	?	0	-22	?
O=Cc1cc(N=Nc2cccc(C(=O)O)c2)ccc1O	11%	-6%	21	-17	-5%
O=C(Oc1c(CN2CCOCC2)cc(Cl)c2cccnc12)c1ccccc1Br	8.2µM*	4µM*	-9	-2	6.3µM*
CCOc1ccc(/C=N/n2c(-c3ccccc3)n[nH]c2=S)cc1	-2%	?	1	8	1.6µM*
CCn1c(C)[n+](Cc2ccccc2)c2ccc(Cl)cc21	15µM*	10%	-1	-2	-1%
Cc1cccc(NC(=S)N2CCC(NC(=O)C3CCCCC3)CC2)c1	1%	-5%	2	31	-3%
CCCCCC(=O)NNC1=NCC(Cc2cccc(Cl)c2)S1 (stereo not drawn)	-15%	5µM*	1	0	0.79µM*
CCc1c2c(nc3ccc(OC)cc13)COC2	nt	-14%	-12	nt	-30%
Cc1ccc(-c2csc3ncnc(N4CCN(C(=O)c5ccco5)CC4)c23)cc1	16µM*	nt	nt	-14	nt
Fc1ccc(/C=N/n2c(C3CCCCC3)n[nH]c2=S)cc1	?	7.9µM*	-2	-12	3.5µM*
C/C(=N\NC(=O)c1cccc(Cl)c1)c1cccc(NC(=O)C(C)C)c1	-22%	-5%	3	7	21%
CN(Cc1cccc(F)c1)C(=O)c1ccc(S(=O)(=O)N2CCOCC2)cc1	8%	nt	nt	1	nt
CCN1C(=S)N[C@@H](CCc2ccccc2)C(C(=O)OC)=C1C	0%	?	-4	11	4.5µM*!
CC(C)CCCC(C)NC(=O)c1cc(S(=O)(=O)N2CCCCC2)ccc1N1CCOCC1 (stereo not drawn)	11µM*	nt	nt	-5	nt
CCOc1cc(NC(=S)Nc2ccc(Cl)cc2)c(OCC)cc1NC(C)=O	7.3µM*	?	-4	-14	11µM*
CC(=C\c1ccccc1)/C=C1/SC(=S)N(CCCC(=O)O)C1=O	?	0.63µM*	9	-14	?
CC(=O)N1c2ccc(S(=O)(=O)N3CCC(C(=O)Nc4cccc(C)c4)CC3)cc2CC1C (stereo not drawn)	29µM*	?	0	-2	43%
COc1ccccc1/C=C1\SC(=S)N(CCC(=O)N2CCCCC2CCO)C1=O (stereo not drawn)	-8%	-1%	-2	-11	?
C/C(=N\Nc1nc(C)cc(-c2ccccc2)n1)c1cccc(N)c1	?	16µM*	-1	12	11µM*
CC(=O)OC1CC2C(C)(C)C(O)CC[C@@]2(C)C2CC[C@@]3(C)C(c4ccoc4)OC(=O)C4O[C@@]43[C@]12C (stereo partly drawn)	nt	-29%	4	nt	-20%
CCN(c1ccccc1)S(=O)(=O)c1ccc(C(=O)NCCCn2ccnc2)cc1	-11%	1%	0	10	11%
Cc1ccc(C(=O)NC(=S)N2CCN(c3ccccc3F)CC2)cc1	0%	2.8µM*	1	-4	0.89µM*
CC(C)NC(=O)NNC(=O)Cn1nnc(-c2cccc(Cl)c2Cl)n1	-14%	-30%	0	0	32µM*
C=C(C)CC(C)(C)C	nt	4%	1	nt	-8%
COc1ccc(CN(C(=O)c2snc(C(N)=O)c2N)C(C)C(=O)NCc2ccc(F)cc2)cc1 (stereo not drawn)	-6%	0%	1	8	8%
O=C(CNC(=O)c1ccccc1Br)N/N=C/c1ccccc1O	?	?	-2	-3	3.2µM*
